Assay outcomes as filed in PubChem BioAssay.
MBNL1-CUG inh = inhibitors of human MBNL1 binding to CUG repeat RNA; TR-FRET MBNL1-His/biotin-(CUG)12 binding, 665/545 ratio; AID 2675; Q9NR56; actives 0.036% (n = 280,000); Potency, µM (series often up to 57.5 µM), without a hit: at the top dose activity change, negative = inhibition, usual class: inhibitors; active = well fitted inhibition curve with a large enough effect in the signal ratio, with a control signal flat, not every such curve was filed as active; inconclusive = small, poorly fitted or top-dose-only effect, or effect the other way, or a change in a side signal; inactive = no such curve, though single readings can be large or run the other way; the % refers to the signal ratio; also: potency is read from the fitted curve at half-maximal effect; % is scaled to controls: 0 for no effect and ±100 for the full control effect
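Inhibition of protein-RNA binding appears as loss of TR-FRET between terbium anti-His antibody on MBNL1-His and streptavidin-XL665 on biotin-(CUG)12. Activity is normalized to buffer-only and uninhibited-complex controls.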
BCR signal inh = blocks chronic active B-cell receptor signaling | ABC-DLBCL IkBa-CBG/CBR reporter, luminescence ratio, 4 h | Potency, µM (doses to about 46.1 µM), for inactives: top-dose activity change, negative = inhibition, actives largely listed as inhibitors | actives 0.05% (n = 340,000); active = well fitted inhibition curve with a large enough effect in the signal ratio, with a control signal flat, not every such curve was filed as active; inconclusive = small, poorly fitted or top-dose-only effect, or effect the other way, or a change in a side signal; the % refers to the signal ratio;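 also: potency is read from the fitted curve at half-maximal effect; plate controls were basal doxycycline-induced cells for no effect and cells given 10 µM MG132 for full effect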
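Cell line TMD8 (human ABC DLBCL), stably expressing tet-inducible CBG68-IkBa fusion and CBR; IMDM/0.5% FBS; cpd up to 46 uM; dox induction, 4 h, 37C/5% CO2; dual luminescence; green/red ratio; MG132 control.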
gsp agonist = agonists of gsp mutant (McCune-Albright syndrome) | gsp mutant cells, cAMP HTRF, 30 min | Potency, µM (top dose mostly 76.9 µM), without a hit: at the top dose activation (cAMP increase), usual class: activators | actives 0.13% (n = 340,000); active = well fitted activation curve with a large enough effect; inconclusive = small, poorly fitted or top-dose-only effect, or another doubt; inactive = no such curve, though single readings can be large or run the other way; cell line not stated here;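 also: phosphodiesterase inhibitor Ro 20-1724 added with compounds to block cAMP breakdown; potency is read from the fitted curve at half-maximal effect; nearly all actives have a fitted effect of over 60% in size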
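Cells stably selected in G418 were plated at 2000/well, grown 16-24 hr, then given compounds in DMSO with the PDE inhibitor […] (300 uM solution added) for 30 min at 37C; cAMP was read by HTRF.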
S-ASM inh = human S-ASM enzyme inhibition. P17405. placental ASM, HMU-PC fluorogenic substrate, 60 min. Potency, µM (top dose mostly 57.5 µM), for inactives: at the top dose activity change, negative = inhibition, usual class: inhibitors. actives 0.006% (n = 340,000). AID 504937; also: potency is read from the fitted curve at half-maximal effect
Target sequence (P17405 47-631 limits assumed): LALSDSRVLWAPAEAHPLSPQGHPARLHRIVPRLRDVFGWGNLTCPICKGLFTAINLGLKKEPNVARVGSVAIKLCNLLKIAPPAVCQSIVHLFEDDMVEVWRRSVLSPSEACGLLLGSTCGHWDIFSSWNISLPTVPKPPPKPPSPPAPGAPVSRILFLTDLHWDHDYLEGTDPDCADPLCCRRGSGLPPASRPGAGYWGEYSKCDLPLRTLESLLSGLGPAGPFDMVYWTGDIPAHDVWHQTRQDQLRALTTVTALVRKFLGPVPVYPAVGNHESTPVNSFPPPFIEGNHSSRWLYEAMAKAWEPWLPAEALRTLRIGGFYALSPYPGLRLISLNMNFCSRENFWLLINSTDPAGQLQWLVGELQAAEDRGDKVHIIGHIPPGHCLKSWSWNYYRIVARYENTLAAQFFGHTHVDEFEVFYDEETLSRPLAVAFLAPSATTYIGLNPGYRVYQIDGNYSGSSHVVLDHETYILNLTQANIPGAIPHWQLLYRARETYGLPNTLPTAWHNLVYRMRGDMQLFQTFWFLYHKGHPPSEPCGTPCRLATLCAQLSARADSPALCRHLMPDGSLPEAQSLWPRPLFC
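Steps: dispense placental human ASM, pin compound, wait 10 min at room temperature, add HMU-PC0 substrate at 9 uM final, incubate 60 min at 37 °C, add stop solution raising pH to 10, read fluorescence.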
gsp antagonist = antagonists of gsp mutant (McCune-Albright syndrome); gsp-mutant cells, cAMP HTRF, 30 min; Potency, µM (doses to about 76.9 µM), for inactives: at the top dose activity change, negative = inhibition, usual class: inhibitors; actives 0.4% (n = 340,000); calls by dose curve; cell line not stated here;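 also: intracellular cAMP measured with PDE inhibitor Ro 20-1724 present during compound exposure; potency is read from the fitted curve at half-maximal effect; % is scaled to controls: 0 for no effect and ±100 for the full control effect; nearly all actives have a fitted effect of over 65% in size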
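HTRF cAMP read-out (cAMP-d2 plus anti-cAMP antibody-K in lysis buffer, 30 min RT). Before lysis, cells are exposed to compounds with […] for 30 min at 37C in DPBS containing Ca/Mg, BSA and Tween 20.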
MBNL1 TRFRET = MBNL1-poly(CUG) RNA binding inhibition confirmed; Potency, µM (series often up to 57.6 µM), for inactives: at the top dose activity change, negative = inhibition, actives largely listed as inhibitors; actives 50% (n = 140); TR-FRET MBNL1-His / biotin-(CUG)12 binding, 60 min; shares compounds with MBNL1-CUG inh
MBNL1 AlphaScrn = confirmation of MBNL1-(CUG)12 RNA binding inhibitors, orthogonal format; shares compounds with MBNL1-CUG inh; AlphaScreen MBNL1-His / biotin-(CUG)12 binding; Potency, µM (highest dose often 57.7 µM), inactives show at the top dose activity, negative = inhibition, most hits filed as inhibitors; actives 30% (n = 140)
MBNL1 HTRF CS = MBNL1-CUG RNA binding inhibitor counterscreen activity; shares compounds with MBNL1-CUG inh; His-Menin/biotin-MLL peptide TR-FRET counterscreen; Potency, µM (series often up to 57.6 µM), for the others: at the highest dose activity, negative = inhibition, hits mostly inhibitors; actives 20% (n = 120)
Active calls of the source: *; [ ] = another dose, or the depositor's remark. Shown are actives, neighbours in structure and some others; about 0.62% of the full set was active somewhere. Unless noted, calls follow the shape of the dose curve; as a rule, active = well fitted curve in the direction sought with a large enough effect; inconclusive = small, poorly fitted or top-dose-only effect, or another doubt; inactive = no such curve, though single readings can be large; an effect the other way counts as inactive or inconclusive.

c1csc(C(c2nnnn2C2CCCCC2)N2CCCC3(CCCCC3)C2)c1 (stereo not given) was read as MBNL1-CUG inh 25µM*, BCR signal inh 17%, gsp agonist -10%, S-ASM inh -4%, gsp antagonist 6%, MBNL1 TRFRET -19%, MBNL1 AlphaScrn -21% and MBNL1 HTRF CS -4%.
`COc1ccccc1NC(=O)Nc1ccnn1Cc1cccs1` gave MBNL1-CUG inh 4µM*, BCR signal inh 1%, gsp agonist 6%, S-ASM inh -3%, gsp antagonist -13%, MBNL1 TRFRET 1.3µM*, MBNL1 AlphaScrn 0.65µM* and MBNL1 HTRF CS 10µM*.
`C[C@H](CO)N1C[C@H](C)[C@@H](CN(C)S(=O)(=O)c2ccc(-n3cccn3)cc2)OCc2cn(nn2)CCCC1=O` gave gsp agonist -28%.
Screening CCn1c(SCC(=O)Nc2nc(C)c(C)s2)nnc1-c1cccs1 returned MBNL1-CUG inh 40µM*, BCR signal inh 3%, gsp agonist 19%, S-ASM inh -1%, gsp antagonist -3%, MBNL1 TRFRET -4%, MBNL1 AlphaScrn -12% and MBNL1 HTRF CS 2%.
O=C(CSc1n[nH]c(-c2ccncc2)n1)NC1CCS(=O)(=O)C1 (stereo not given) was read as MBNL1-CUG inh 7.9µM*, BCR signal inh 5%, gsp agonist 5%, S-ASM inh 110%, gsp antagonist 8%, MBNL1 TRFRET 10µM*, MBNL1 AlphaScrn 7% and MBNL1 HTRF CS inconclusive.
`Cc1cc(OCC(=O)NCC(c2cccs2)N2CCOCC2)ccc1C(C)C` (stereo not given) gave BCR signal inh -4%, gsp agonist -8%[15.4 µM], S-ASM inh 1% and gsp antagonist -7%.
Screening COc1ccc(C)cc1S(=O)(=O)Nc1ccc(F)c(Cl)c1 returned MBNL1-CUG inh 25µM*, BCR signal inh 18%, gsp agonist -28%, S-ASM inh -3%, gsp antagonist -11%, MBNL1 TRFRET -3%, MBNL1 AlphaScrn -11% and MBNL1 HTRF CS -3%.
Screening COc1ccc(C(c2c(C)[nH]n(-c3ccccc3)c2=O)c2c(C)[nH]n(-c3ccccc3)c2=O)cc1OC returned MBNL1-CUG inh 40µM*, BCR signal inh 14%, gsp agonist -41%, S-ASM inh -12%, gsp antagonist -19%, MBNL1 TRFRET inconclusive, MBNL1 AlphaScrn inconclusive and MBNL1 HTRF CS 4%.
Screening S=c1[nH]nc(-c2c[nH]c3ccccc23)o1 returned MBNL1-CUG inh -7%, BCR signal inh 3%, gsp agonist -5%, S-ASM inh 1% and gsp antagonist -3%.
For O=C(Nc1ccc(F)c(Cl)c1)Nn1cnnc1 the results were MBNL1-CUG inh 40µM*, BCR signal inh 1%, MBNL1 TRFRET 13µM*, MBNL1 AlphaScrn -19% and MBNL1 HTRF CS inconclusive.
For C=CC[C@H](CC(=O)N[C@H](CO)Cc1ccccc1)C(=O)N[C@@H](COC(=O)[C@H](CC=C)CC(=O)OC(C)(C)C)Cc1c[nH]c2ccccc12 the results were BCR signal inh inconclusive, gsp agonist 21%, S-ASM inh -14% and gsp antagonist -21%.
For C/C1=C2/[N-]C(C(CC(N)=O)[C@@]2(C)CCC(=O)NCC(C)OP(=O)([O-])O[C@H]2[C@@H](O)[C@@H](n3cnc4cc(C)c(C)cc43)O[C@@H]2CO)[C@]2(C)N=C(/C(C)=C3N=C(/C=C4N=C1C(CCC(N)=O)C\4(C)C)[C@@H](CCC(N)=O)[C@]\3(C)CC(N)=O)[C@@H](CCC(N)=O)[C@]2(C)CC(N)=O.CC(=O)O.[Co] (stereo not given in full) the results were MBNL1 TRFRET 8.2µM* and MBNL1 AlphaScrn 2.6µM*.
Screening COc1ccc(NS(=O)(=O)c2ccc(C)c(C(=O)NCC(c3ccco3)N(C)C)c2)cc1 (stereo not given) returned BCR signal inh 1%, gsp agonist 6%, S-ASM inh 5% and gsp antagonist 2%.
Screening O=C1N(c2ccc(Cl)c(Cl)c2)CN(Cc2ccccc2)CN1n1cnnc1 returned MBNL1-CUG inh 13µM*, BCR signal inh -1%, gsp agonist -4%, S-ASM inh 0%, gsp antagonist -7%, MBNL1 TRFRET 16µM*, MBNL1 AlphaScrn -4% and MBNL1 HTRF CS inconclusive.
Screening Cc1ccc(C[C@@H](NS(=O)(=O)c2ccc(C(=O)O)cc2)C(=O)O)cc1 returned BCR signal inh -4%.
C/C1=C2N=C(/C=C3N=C(/C(C)=C4\[N-][C@@](C)([C@@H]5N=C1[C@](C)(CCC(=O)NCC(C)OP(=O)(O)O[C@H]1[C@@H](O)[C@@H](n6cnc7cc(C)c(C)cc76)O[C@@H]1CO)[C@H]5CC(N)=O)[C@@](C)(CC(N)=O)[C@@H]4CCC(N)=O)[C@@](C)(CC(N)=O)[C@@H]\3CCC(N)=O)C(C)(C)[C@@H]/2CCC(N)=O.CC(=O)O.[Co] (stereo not given in full) was read as MBNL1 HTRF CS 94%.
For COc1ccc(CCNC(=O)c2cccc(S(=O)(=O)N3CCOCC3)c2)cc1OC the results were BCR signal inh inconclusive, gsp agonist 25%, S-ASM inh 4% and gsp antagonist -5%.
O=C(NCc1cccc(C(F)(F)F)c1)c1ccc2c(c1)OCCO2 was read as MBNL1-CUG inh -4%, BCR signal inh 9%, gsp agonist -8%, S-ASM inh 1% and gsp antagonist 0%.
Screening O=S(=O)(N/N=C\c1ccc(-c2ccccc2Cl)o1)c1ccccc1 returned MBNL1-CUG inh 20µM*, BCR signal inh 0%, gsp agonist 17%, S-ASM inh -14%, gsp antagonist -5%, MBNL1 TRFRET 8%, MBNL1 AlphaScrn -11% and MBNL1 HTRF CS 7%.
O=C1c2c(O)ccc(O)c2C(=O)c2c(NCCNCCO)ccc(NCCNCCO)c21 was read as MBNL1-CUG inh inconclusive, BCR signal inh inconclusive, gsp agonist -3%, S-ASM inh -14%, gsp antagonist inconclusive, MBNL1 TRFRET 1.6µM*, MBNL1 AlphaScrn inconclusive and MBNL1 HTRF CS -6%[19.2 µM].
For C[C@@H]1O[C@@H](OC[C@H]2O[C@@H](Oc3c(-c4ccc(O)c(O)c4)oc4cc(O)cc(O)c4c3=O)[C@H](O)[C@@H](O)[C@@H]2O)[C@H](O)[C@H](O)[C@H]1O the results were MBNL1-CUG inh inconclusive, BCR signal inh 1%, S-ASM inh -6%, gsp antagonist 4%, MBNL1 TRFRET inconclusive, MBNL1 AlphaScrn inconclusive and MBNL1 HTRF CS 17%.
Screening CN1CCc2cc(NC(=O)Nc3cccnc3)ccc21 returned MBNL1 TRFRET inconclusive and MBNL1 AlphaScrn -39%.
